{
  "source": "PubChem BioAssay (NCI)",
  "note": "Compounds without any hit were thinned out: in the full panel of roughly 83,000, 20% have a hit.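 Step 1: grow cells in 96-well plates. Step 2: add test compound at a single concentration. Step 3: incubate 48 h. Step 4: record percent growth.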 A number with no mark means an inactive call. Activity calls are given as the source filed them.",
  "data": [
    {"system": "NCI-H522 lung", "test": "NCI-60 one-dose screen, 48 h (100 = growth as untreated, 0 = no growth, -100 = all killed)", "conditions": "10 µM unless noted", "experimental": "Growth inhibition of the NCI-H522 human Non-Small Cell Lung tumor cell line is measured as a screen for anti-cancer activity. Cells are grown in 96 well plates and exposed to the test compound for 48 hours. Compounds are tested at a single concentration, which is 10^-5 M for most compounds. The reported endpoint is percent growth (GI% or GIPRCNT), where numbers from 0 - 100% represent growth inhibition, and numbers from -100% - 0 represent cell death. For example, a value of 40 represents 60% growth inhibition. A value of 0 means no net growth occurred over the course of the experiment. A value of -40 indicates 40% of cells at the beginning of the experiment died by the end of the experiment. A value of -100 means all cells are dead at the end of the experiment.\nNCI-60 Human Tumor Cell Lines Screen was performed using the standard one-dose NCI protocol, which is described in more detail at https://dtp.cancer.gov/discovery_development/nci-60/default.htm.\nCompounds with GIPRCNT values below 10 were considered active. Activity score was based on GIPRCNT using the following formula: […]\nScore is 0 for GIPRCNT values of 100 or above, 50 for GIPRCNT values of 0, and 100 for GIPRCNT values of -100.", "values": [
      {"compound": "COc1cc(/C=C\\c2cc(OC)c(OC)c(OC)c2)cc(NS(=O)(=O)c2cccc(Cl)c2)c1OC", "growth": "9.96% (active)"},
      {"compound": "COc1ccc(N(CC(=O)NCCC[Te]c2ccccc2)C(=O)CCSC2=C(C)C(=O)c3ccccc3C2=O)cc1", "growth": "-41.2% (active)"},
      {"compound": "CC(C)COC(C[N+](=O)[O-])C(Cl)(Cl)Cl", "note": "(stereo not given)", "growth": "98.6%"},
      {"compound": "CCOP1(=O)CC(C)=C(Cl)C(P(=O)(OCC)OCC)C1", "note": "(stereo not given)", "growth": "71.3%"},
      {"compound": "CCCCN1CCCC[C@@H]1C(=O)N[C@H](C(=O)N(C)[C@H](C[C@@H](OC(C)=O)c1nc(C(=O)NC2CCC(C(=O)OC)CC2)cs1)C(C)C)C(C)C", "note": "(stereo not given in full)", "growth": "-11.8% (active)"},
      {"compound": "COC(=O)[C@@H](C)C[C@H](Cc1ccccc1)NC(=O)c1csc([C@@H](C[C@H](C(C)C)N(C)C(=O)[C@@H](NC(=O)CN(C)C)C2CC2)OC(C)=O)n1", "growth": "-44.7% (active)"},
      {"compound": "C[n+]1c(/C=C/c2ccc(N(CCCl)CCCl)cc2)sc2ccccc21", "growth": "16.4%"},
      {"compound": "CCCCCCCCOC(=O)CCN1CC1", "growth": "121%"},
      {"compound": "COC(=O)[C@@H](C)C[C@H](Cc1ccccc1)NC(=O)c1nc([C@@H](C[C@H](C(C)C)N(C)C(=O)[C@@H](NC(=O)[C@H]2C[C@H](O)CCN2C)C(C)C)OC(C)=O)sc1C(C)C", "growth": "-21.9% (active)"},
      {"compound": "CN(C)C(=O)Oc1ccccc1", "growth": "112%"},
      {"compound": "O=[N+]([O-])c1cnc[nH]1", "growth": "106%"},
      {"compound": "COc1cc(/C=N/C2=C(C#N)C(c3ccco3)c3c(c4cc(C)ccc4oc3=O)O2)cc(OC)c1OC", "note": "(stereo not given)", "growth": "40.3%"},
      {"compound": "O=C(O)c1c(Cl)n(Cc2ccc(O)cc2)c2ccc(O)cc12", "growth": "83.4%"},
      {"compound": "Cc1cc(NC(=O)NCc2ccc(N3C(N)=NC(N)=NC3(C)C)cc2)ccc1S(=O)(=O)F", "growth": "16.5%"},
      {"compound": "CCOC(=O)N[C@H]1CCc2c(Br)c(OC)c(OC)c(OC)c2-c2ccc(SC)c(=O)cc21", "growth": "13.2%"},
      {"compound": "O=P1(NCCCl)OCCCN1CCCl", "note": "(stereo not given)", "growth": "99.5%"},
      {"compound": "COc1ccc(/C=C\\c2cc(OC)c(OC)c(OC)c2)cc1OCC(=O)Nc1nc2ccc(C(F)(F)F)cc2s1", "growth": "-39.2% (active)"},
      {"compound": "COC(=O)[C@@]1(C)CC[C@]2(C)CC[C@]3(C)C4=CC(=O)c5c(cc(O)c(O)c5C)[C@]4(C)CC[C@@]3(C)[C@@H]2C1", "growth": "38.5%"},
      {"compound": "N#CC1(C#N)C(c2ccc(N(CCCl)CCCl)cc2)OC23CCCCC2C1(C#N)C(=N)O3", "note": "(stereo not given)", "growth": "80.2%"},
      {"compound": "Cc1c(C)c([N+](=O)[O-])c(C)c(C)c1[N+](=O)[O-]", "growth": "80.3%"},
      {"compound": "O=C(CCCC1CCCCC1)OCC(Cl)(Cl)Cl", "growth": "96.2%"},
      {"compound": "C=COC(=O)CCN1CC1", "growth": "107%"},
      {"compound": "CN1C(=O)C23CC4(C56CC78SSC(CO)(C(=O)N7C5Nc5ccccc56)N(C)C8=O)c5ccccc5NC4N2C(=O)C1(CO)SS3", "note": "(stereo not given)", "growth": "-85.9% (active)"},
      {"compound": "CCOc1ccccc1C(=O)OCC(Cl)(Cl)Cl", "growth": "105%"},
      {"compound": "O=C1CCC2(O)[C@@H]3Cc4ccc(O)c5c4[C@]2(CCN3Cc2ccoc2)C1O5", "note": "(stereo not given in full)", "growth": "95.4%"},
      {"compound": "CCOP(=O)(Cc1ccc(C#N)cc1)OCC", "growth": "75%"},
      {"compound": "COC(=O)C12CC(NC(=O)c3csc([C@@H](C[C@H](C(C)C)N(C)C(=O)[C@@H](NC(=O)[C@H]4CCCCN4C)C(C)C)OC(C)=O)n3)(C1)C2", "growth": "-23.6% (active)"},
      {"compound": "COc1cc(/C=C\\c2cc(OC)c(OC)c(OC)c2)cc(N/C=C\\C(=O)c2cc(OC)c(OC)c(OC)c2)c1OC", "growth": "6.46% (active)"},
      {"compound": "C=CCn1cc(C=C2C(=O)N(C)C(=O)N(C)C2=O)c2ccccc21", "growth": "105%"},
      {"compound": "CCOC(=O)[C@@H](C)C[C@H](Cc1ccccc1)NC(=O)c1csc([C@@H](C[C@H](C(C)C)N(C)C(=O)[C@@H](NC(=O)[C@H]2CCCCN2C)C(C)(C)CC)OC(C)=O)n1", "growth": "-32.8% (active)"},
      {"compound": "O=C([O][Hg][CH2]C1OCCOC1[CH2][Hg][O]C(=O)c1ccccc1)c1ccccc1", "note": "(stereo not given)", "growth": "-64.1% (active)"},
      {"compound": "C/C(=C\\c1ccn(-c2ccc(N)cc2)n1)[C@@H]1C[C@@H]2O[C@]2(C)CCC[C@H](C)[C@H](O)[C@@H](C)C(=O)C(C)(C)[C@@H](O)CC(=O)O1", "growth": "18.6%"},
      {"compound": "COC(=O)[C@@H](C)C[C@H](Cc1ccccc1)NC(=O)c1nc([C@@H](C[C@H](C(C)C)N(C)C(=O)[C@@H](NC(=O)[C@H]2CCCCN2C)C(C)C)OC(C)=O)sc1C(C)C", "growth": "-9.43% (active)"},
      {"compound": "ClCCN(CCCl)c1ccc(OCc2ccccc2)cc1", "growth": "75.1%"},
      {"compound": "CC(=O)O[C@H](C[C@H](C(C)C)N(C)C(=O)[C@@H](NC(=O)[C@H]1CCCCN1C)C(C)C)c1nc(C(=O)N[C@@H](Cc2ccccc2)C[C@H](C)C(=O)O)c(CCOCc2ccccc2)s1", "growth": "-47.4% (active)"},
      {"compound": "CC12CC(=O)C3(SC#N)C(CCC4=CC(=O)CCC43C)C1CCC2=O", "note": "(stereo not given)", "growth": "-3.58% (active)"},
      {"compound": "CNC(=O)Oc1ccc(C(C)(C)C)cc1OC(=O)NC", "growth": "84.8%"},
      {"compound": "O=C1C=C2C(=CCOC2O)O1", "note": "(stereo not given)", "growth": "-79.9% (active)"},
      {"compound": "C[C@]12CCc3sc(-c4ccccc4O)nc3C1=CC[C@@H]1[C@@H]2CC[C@]2(C)C(=O)CC[C@@H]12", "growth": "99.3%"},
      {"compound": "O=C(CCl)c1ccc([N+](=O)[O-])o1", "growth": "-56.7% (active)"}
    ]}
  ]
}
